According to PubChem BioAssay AID743287 (Broad Institute, 2014):
Out of some 370,000 compounds screened, about 2,300 (0.62%) were called active. The list comes from a sample in which actives are over-represented; it also holds similar structures and randomly drawn compounds. A number with no mark means an inactive call.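 How the source made its calls: active means lowest replicate activation of at least 40%, so every replicate reaches that level; inactive means the rest.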

Assay: GLuc luminescence reporter in INS-1E cells, primary screen for activators of glucose-dependent secretion of insulin (AID 743287);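 further: 0% = median of neutral control wells and 100% = median of IBMX positive control wells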
Conditions: INS-1E GLuc reporter insulin secretion, 2-3 h, at 16.6 µM, stronger effect = higher value

In order of rising activation:
1. CN1c2ccc(-c3cccc(F)c3)cc2[C@H]2[C@H](CCN2C(=O)C2CCCC2)[C@@H]1CO  -41.3%
2. COc1ccccc1NC(=O)N1CCCCN2[C@@H](CO)[C@@H](c3ccc(C#Cc4ccccc4)cc3)[C@@H]2C1  -22.8%
3. O=C(C1CCCC1)N1CC2(C1)[C@H](c1ccccc1)[C@H](CO)N2CCC(F)(F)F  -20.6%
4. COc1ccc2c3c([nH]c2c1)[C@H](CO)N(CC1CC1)CC31CN(C(=O)Nc2cccc(F)c2)C1  -17.2%
5. O=C(CC(c1ccccc1)c1cc(Cl)ccc1O)NCCN1CCOCC1 (stereo unspecified)  -15%
6. CCc1cnc(N2[C@H](C#N)[C@H](c3ccccc3-c3ccccc3C)[C@H]2CO)s1  -14.3%
7. C[C@H]1CN([C@@H](C)CO)C(=O)c2c(c3ccccc3n2C)-c2ccccc2CO[C@@H]1CN(C)C(=O)Nc1ccnc(N2CCOCC2)c1  -10.3%
8. O=C(Nc1ccc(C(F)(F)F)cc1)N[C@@H]1CC[C@H](CC(=O)N2CCCCC2)O[C@H]1CO  -5.98%
9. COCC(=O)Nc1ccc2c(c1)OC[C@H](C)NC[C@@H](C)[C@H](OC)CN(C)C2=O  -5.25%
10. CC(=O)Nc1ccc(NC(=O)C2CCCN2S(=O)(=O)c2cccc(C(F)(F)F)c2)cc1 (stereo unspecified)  -4.8%
11. Cc1nc2ccccc2nc(=O)c1NNc1ccc([N+](=O)[O-])cc1  -4.75%
12. COc1ccccc1CN1[C@H](CO)[C@H](c2ccccc2)C12CN(C(=O)c1ccccn1)C2  -3.88%
13. CC(C)C#Cc1ccc2c(c1)O[C@@H](CN(C)C(=O)C1CCC1)[C@@H](C)CN([C@@H](C)CO)S2(=O)=O  -2.35%
14. C[C@H]1CN([C@@H](C)CO)C(=O)c2cccc(NC(=O)Nc3ccc(C(F)(F)F)cc3)c2O[C@H]1CN(C)CC1CCCCC1  -0.988%
15. CC(C)NC(=O)N(C)C[C@H]1Oc2ccc(NS(C)(=O)=O)cc2C(=O)N(C)C[C@@H]1C  -0.922%
16. O=C(C[C@H]1C[C@H]2c3cc(NC(=O)NC4CCCC4)ccc3O[C@H]2[C@@H](CO)O1)NCc1ccc(-c2ccccc2)cc1  -0.703%
17. CCC1OC(c2ccc([N+](=O)[O-])cc2)=Nc2ccccc21 (stereo unspecified)  0.826%
18. O=C(NC[C@@H]1[C@@H](c2ccccc2)[C@@H](CO)N1Cc1ccccn1)C1CCC1  1.69%
19. O=C(CN(CC1CCCO1)C(=O)CNS(=O)(=O)c1ccccc1)NCc1ccccc1 (stereo unspecified)  1.79%
20. O=C(C[C@H]1C=C[C@H](NC(=O)Nc2cc(F)ccc2F)[C@@H](CO)O1)NCc1ccccn1  2.32%
21. COc1ccc(-c2cc(NC=O)c3ncc(-c4ccccc4)n3c2)cc1OC  2.43%
22. COc1ccc2c3c([nH]c2c1)[C@H](CO)N(Cc1nccs1)CC31CCN(Cc2ccncc2)CC1  3%
23. O=C(O)CCCN1C(=O)c2ccccc2Sc2ncccc21  3.02%
24. O=C(CCN1C(=O)C2C3C=CC(C3)C2C1=O)Nc1ccccc1F (stereo unspecified)  3.2%
25. O=C(CSc1nnnn1C1CCCC1)Nc1ccc2c(c1)OCCO2  4.25%
26. O=C(CSc1nc2[nH]ncc2c(=O)[nH]1)Nc1ccc(F)cc1  5.73%
27. COc1ccccc1-c1noc(CSc2nc(C)cc(=O)[nH]2)n1  5.85%
28. COc1cccc(C#Cc2ccc([C@@H]3[C@H]4CN(C(=O)Cc5ccccc5)CC(=O)N4[C@H]3CO)cc2)c1  6.19%
29. Cc1ccc2[nH]c(=O)c(CN(C)S(=O)(=O)c3cccc4nonc34)cc2c1  6.21%
30. COc1ccc(CN(C)C[C@H]2Oc3ccc(NS(=O)(=O)c4c(C)noc4C)cc3CC(=O)N([C@H](C)CO)C[C@H]2C)cc1  6.22%
31. COc1ccc2c3c([nH]c2c1)[C@@H](CO)N(Cc1ccc2c(c1)OCO2)CC31CN(C(=O)Nc2c(C)noc2C)C1  8.95%
32. S=C(Cc1ccc(Cl)cc1)N1CCOCC1  9.43%
33. C[C@H](CO)N1C[C@H](C)[C@@H](CN(C)CC2CC2)Oc2ccc(NS(=O)(=O)c3cn(C)cn3)cc2CC1=O  9.55%
34. C[C@H](O)C#Cc1cnc2c(c1)C(=O)N([C@@H](C)CO)C[C@H](C)[C@H](CN(C)C(=O)c1ccccc1)O2  11.8%
35. O=C(Nc1cc(F)ccc1F)N1CC(=O)N2[C@H](CO)[C@@H](c3ccc(-c4cccnc4)cc3)[C@@H]2C1  13.1%
36. CO[C@H]1CN(C)C(=O)c2cc(NC(C)=O)ccc2OC[C@H](C)N(C(=O)CN(C)C)C[C@@H]1C  13.5%
37. COC(=O)C[C@H]1C=C[C@H](NC(=O)Nc2ccc(C(F)(F)F)cc2)[C@@H](CO)O1  15.4%
38. Cc1nnc(NC(=O)CSc2nc(C3CCCCC3)nc3ccccc23)s1  16.1%
39. O=C(CN(CC1CCCO1)C(=O)CNS(=O)(=O)c1ccc(F)cc1)NCc1ccco1 (stereo unspecified)  16.2%
40. Cc1ccc(CSc2nc3[nH]ncc3c(=O)[nH]2)cc1  23.2%
41. C[C@@H]1CN(C)C(=O)c2cccc(N(C)C)c2O[C@H]1CN(C)S(C)(=O)=O  23.8%
42. COc1ccccc1CCn1cnc(-c2ccccc2)c1C(C)C  40.3%

In the case of `O=C(O)CCCN1C(=O)C2C3c4ccccc4C(c4ccccc43)[C@@H]2C1=O` (stereo partly specified), the activation is reported as 45.1% (active).
With `Cc1nc(-c2ccc([N+](=O)[O-])cc2)c(-c2ccccc2)o1` the activation was 97.9% (active).
In the case of `CCCc1nc(-c2cc3cc(C)ccc3[nH]c2=O)no1`, the activation is reported as 43.8% (active).
In the case of `OC(c1ccc(Cl)cc1)C(CN1CCOCC1)c1ccccc1` (stereo unspecified), the activation is reported as 225% (active).
For `O=C(CSc1nc(C2CC2)nc2ccccc12)Nc1ccc2c(c1)OCCO2`, the activation was 43.1% (active).
With `CCCSc1nc2[nH]ncc2c(=O)[nH]1` the activation was 53.9% (active).
For `CC(C)C(C(=O)NCc1ccco1)N(CC1CCCO1)C(=O)CNS(=O)(=O)c1ccc(F)cc1` (stereo unspecified), the activation was 47.3% (active).
In the case of `COc1ccc(-c2nn3c(-c4ccccc4)nnc3s2)cc1OC`, the activation is reported as 140% (active).
For `NC(c1csc(NC(=O)Nc2cccc(C(F)(F)F)c2)n1)C1CCCCC1` (stereo unspecified), the activation was 48.3% (active).
